Among the data in PubChem BioAssay (NCI) are growth values, retold here.

About 83,000 compounds went through this panel and 20% of them were active in at least one assay; those are over-represented in the sample as a whole.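 In brief: 96-well plates, 48 h treatment, single concentration, percent growth endpoint.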 Values without a mark were called inactive. Activity calls are given as the source filed them. The calls were made as follows: active = growth percent below 10; inactive = the rest.

Holding throughout (assay): NCI-60 one-dose screen, 48 h (100 = growth as untreated, 0 = no growth, -100 = all killed)
Common to all, as to settings: 10 µM unless noted

Experiment [1] concerns T-47D breast.
Experiment [2] has as its system BT-549 breast.
Experiment [3] relates to MDA-MB-435 melanoma.
The test system of experiment [4] is SW-620 colon.
The subject of experiment [5] is MCF7 breast.
Experiment [6] concerns HCT-116 colon.
Experiment [7] relates to HCC-2998 colon.
Experiment [8] concerns KM12 colon.

On to `NC(=O)c1cc(I)ccc1NC(=O)/C=C/c1ccccc1Cl`, for which the growth is 26.6% in experiment [1]; 70.1% in experiment [2]; -31.8% (active) in experiment [3]; 26.9% in experiment [4]; 7.38% (active) in experiment [5]; 14.5% in experiment [6]. In addition, the growth in experiment [7] was 23.4%; in experiment [8], 10.6%.

For the compound `COc1ccc(-c2nc3cc(C(=O)Nc4cc(OC)c(OC)c(OC)c4)ccc3n2C2CCCCC2)cc1`, the growth is 97.4% in experiment [1]; 94.6% in experiment [2]; 46% in experiment [3]; 92.5% in experiment [4]; 91.2% in experiment [5]; 93.5% in experiment [6]. Moreover, the growth in experiment [7] was 104%; in experiment [8] it was 91.9%.

On to `N#Cc1nnn(-c2ccc(S(N)(=O)=O)cc2)c1NC(=O)CCl`, for which the growth is 95.2% in experiment [1]; 97.1% in experiment [2]; 99.6% in experiment [3]; 102% in experiment [4]; 90.9% in experiment [5]; 94.6% in experiment [6]. Also, the results for the growth in experiment [7] and in experiment [8] were 106% and 94.9%, respectively.

For the compound `COC[C@H](C)n1c(C2CCOCC2)nc2cnc3cc(-c4c(C)noc4C)c(OC)cc3c21`, the growth in experiment [1] was 37.9%; in experiment [2] it was 69.2%; in experiment [3], 44.5%; in experiment [4] it was 64.3%; in experiment [5], 22.5%; in experiment [6], 46.8%. Moreover, the growth in experiment [7] was 56.6%; in experiment [8], 54%.

As to `C(=N/Nc1ncc(-c2cc3cc(-c4ccccc4)ccc3o2)s1)/c1cccs1`, the growth in experiment [1] is 100%; in experiment [2], 110%; in experiment [3], 95.9%; in experiment [4] it was 99.7%; in experiment [5], 89.7%; in experiment [6], 91.5%. For the same compound, the values for the growth in experiment [7] and in experiment [8] were 100% and 97%, respectively.

Take `CCOC(=O)c1c(C)oc2ncnc(N3CCN(C(=O)COc4ccc(SC)cc4)CC3)c12`: the growth in experiment [1] was 61.7%; in experiment [2], 90.8%; in experiment [3], 103%; in experiment [4], 102%; in experiment [5], 92.6%; in experiment [6], 91.6%. The growth in experiment [7] was 110%; in experiment [8] it was 95.6%.

As to `O=C(Cn1cccc(Nc2ccccc2)c1=O)Nc1ccccc1`, the growth is 93.9% in experiment [1]; 106% in experiment [2]; 97.3% in experiment [3]; 102% in experiment [4]; 96.1% in experiment [5]; 98.6% in experiment [6]. The growth is 109% in experiment [7] and 110% in experiment [8].

Take `CC(=O)OCCC/C(=C/c1cc2ccccc2c2ccccc12)[N+](=O)[O-]`: the growth in experiment [1] was -66.7% (active); in experiment [2] it was -50% (active); in experiment [3], -36.2% (active); in experiment [4], -88.2% (active); in experiment [5] it was -87.8% (active); in experiment [6], -100% (active). The results for the growth in experiment [7] and in experiment [8] were -99.5% (active) and -99.2% (active), respectively.

For the compound `CC(=O)O[C@H]1CC[C@]2(C)[C@H]3CC=C4[C@@H]5CC(C)(C)CC[C@]5(C(=O)NCCNCCNCCN)CC[C@@]4(C)[C@]3(C)CC[C@H]2C1(C)C`, the growth was -15.1% (active) in experiment [1]; 87.2% in experiment [2]; 9.05% (active) in experiment [3]; -83.1% (active) in experiment [4]; -85.9% (active) in experiment [5]; -80.8% (active) in experiment [6]. The growth in experiment [7] is 1.19% (active); in experiment [8] it was 85.3%.

For the compound `O=C(/C=C/c1cccc([N+](=O)[O-])c1)c1ccc(O)c(CN2CCN(c3cc4c(cc3F)c(=O)c(C(=O)O)cn4C3CC3)CC2)c1`, the growth is 10.9% in experiment [1]; 6.04% (active) in experiment [2]; 11.2% in experiment [3]; -43% (active) in experiment [4]; 1.85% (active) in experiment [5]; -59.5% (active) in experiment [6]. The growth is 35.5% in experiment [7] and -12.2% (active) in experiment [8].

With `Nc1ccc(-c2cc3c(NCc4ccccc4)ncnc3s2)cc1`, the growth is 52.4% in experiment [1]; 78.2% in experiment [2]; 93.7% in experiment [3]; 105% in experiment [4]; 72.5% in experiment [5]; 95.6% in experiment [6]. Moreover, the growth in experiment [7] is 92.6%; in experiment [8], 88.6%.

In the case of `O=C1/C(=C/c2cn(-c3ccccc3)nc2-c2ccccc2)SC(=S)N1CCc1ccccc1`, the growth in experiment [1] is 96.5%; in experiment [2] it was 109%; in experiment [3] it was 97.6%; in experiment [4], 100%; in experiment [5], 95.3%; in experiment [6], 102%. The results for the growth in experiment [7] and in experiment [8] were 107% and 100%, respectively.

Turning to `OCC(O)c1nc2ccc3[nH]ncc3c2c2c1CCCC2` (stereo not given), the growth in experiment [1] was 14%; in experiment [2], -24.6% (active); in experiment [3], 17.4%; in experiment [4], 3.04% (active); in experiment [5], 8.02% (active); in experiment [6], 1.98% (active). Besides, the growth is 29.5% in experiment [7] and 4.4% (active) in experiment [8].

For the compound `COc1cc(C=Nc2oc(-c3ccccc3)c(-c3ccccc3)c2C#N)cc(CN2CCCCC2)c1O`, the growth in experiment [1] was 86.8%; in experiment [2], 111%; in experiment [3], 103%; in experiment [4], 104%; in experiment [5], 94%; in experiment [6], 95%. In addition, the figures for the growth in experiment [7] and in experiment [8] were 102% and 100%, respectively.

As for `Brc1ccc(-c2csc(Nc3ccccn3)n2)cc1`, the growth in experiment [1] is 53.7%; in experiment [2], 112%; in experiment [3], 88.5%; in experiment [4], 103%; in experiment [5], 34.5%; in experiment [6], 81.3%. Also, the figures for the growth in experiment [7] and in experiment [8] were -5.04% (active) and 86.4%, respectively.
